From PubChem BioAssay (EPA / NIEHS) come the findings set out here.

Assay [1] deals with Glucocorticoid receptor (Homo sapiens) (UniProt P04150). As to the kind of experiment: ATG_GR_TRANS: Attagene TRANS-FACTORIAL HepG2 Assay for human Glucocorticoid Receptor (GR) (AID 2282978; active means hit-call score of the fitted dose curve at least 0.9, where 1 is the maximum;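 further: activators score as hits since higher reporter transcript over DMSO is fitted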). The settings on record: HepG2 Attagene TRANS GR reporter, mRNA transcription. The procedure, abridged: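 After 24 h incubation with test chemical, transfected HepG2 cells were lysed for RNA; reporter cDNA was amplified, FAM-labelled, HpaI-digested and sized on a capillary analyser. Signal gain relative to DMSO was scored.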

Assay [2] addresses Oxysterols receptor LXR-alpha (Homo sapiens) (UniProt Q13133). As to the kind of experiment: ATG_LXRa_TRANS: Attagene TRANS-FACTORIAL HepG2 Assay for human Liver X Receptor alpha (LXRa) (AID 2282980; active means hit-call score of the fitted dose curve at least 0.9, where 1 is the maximum). The settings on record: HepG2 Attagene TRANS reporter, LXRa transactivation. The procedure, abridged: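 Transient HepG2 transfectants, 24 h dosing, RT-PCR/CE mRNA reporter quantitation; gain-of-signal vs DMSO.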

The target of assay [3] is Oxysterols receptor LXR-beta (Homo sapiens) (UniProt P55055). In words: ATG_LXRb_TRANS: Attagene TRANS-FACTORIAL HepG2 Assay for human Liver X Receptor beta (LXRb) (AID 2282981; active means hit-call score of the fitted dose curve at least 0.9, where 1 is the maximum). The settings on record: HepG2 Attagene TRANS GAL4-LXRb reporter, mRNA. The procedure, abridged:
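Cells: HepG2, transiently transfected with GAL4-UAS reporter units plus LXRb-Gal4 fusion. Treatment: 24 h. Detection: reporter mRNA by RT-PCR, 6-FAM labelling, HpaI digestion, capillary electrophoresis.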

Assay [4] in a line: ATG_M_06_TRANS: Attagene TRANS-FACTORIAL HepG2 Assay for M06 Transcription Factor (Internal Marker) (AID 2282983; active means hit-call score of the fitted dose curve at least 0.9, where 1 is the maximum). The settings on record: HepG2 Attagene TRANS M06 internal marker reporter. The procedure, abridged:
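Measured by capillary electrophoresis of fluorescently labelled RT-PCR products, this endpoint reflects reporter mRNA in HepG2 cells harbouring exogenous NR-GAL4 reporter constructs after 24 h exposure, with DMSO as baseline.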

Assay [5] is described as follows: ATG_M_32_TRANS: Attagene TRANS-FACTORIAL HepG2 Assay for M32 Transcription Factor (Internal Marker) (AID 2282984; active means hit-call score of the fitted dose curve at least 0.9, where 1 is the maximum;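 further: transcript level of a background control reporter unit measured by RT-PCR and capillary electrophoresis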). The conditions noted are these: HepG2 Attagene TRANS M32 internal marker reporter. A digest of the protocol: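 Using transiently transfected HepG2 cells exposed to test chemicals for 24 h, reporter transcripts are converted to labelled cDNA fragments and quantified by capillary electrophoresis. DMSO defines the activity baseline.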

The target of assay [6] is Transcriptional activator Myb (Homo sapiens) (UniProt P10242). As to the kind of experiment: ATG_Myb_CIS: Attagene CIS-FACTORIAL HepG2 Assay for human Myeloblastosis (Myb) Proto-Oncogene Transcription Factor (AID 2282986). The conditions noted are these: HepG2 Attagene CIS-FACTORIAL Myb reporter transcription; actives raise or lower the signal. A digest of the protocol:
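After 24 h of compound dosing, total RNA from transfected HepG2 cells is reverse-transcribed and the reporter sequences amplified, labeled and separated by capillary electrophoresis. Values come from bidirectional fitting against DMSO.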

Assay [7] can be described thus: ATG_NFI_CIS: Attagene CIS-FACTORIAL HepG2 Assay for human Nuclear Factor I (NFI) (AID 2282989). The settings on record: HepG2 cis-regulatory reporter, NFI response element transcription; actives raise or lower the signal. A digest of the protocol: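 HepG2 cells transiently transfected with cis-element-driven multiplexed reporter transcription units, dosed for 24 h. Reporter mRNA quantified by RT-PCR, fluorescent labelling, HpaI digestion and capillary electrophoresis; bidirectional fit versus DMSO baseline.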

Assay [8] addresses Myc proto-oncogene protein (Homo sapiens) (UniProt P01106). As to the kind of experiment: ATG_Myc_CIS: Attagene CIS-FACTORIAL HepG2 Assay for human Myelocytomatosis (Myc) Proto-Oncogene Transcription Factor (AID 2282990). The settings on record: HepG2, Attagene cis-reporter transcription factor activity; actives raise or lower the signal. The procedure, abridged:
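HepG2, transient MRTU transfection (cis promoters, endogenous TFs); 24 h dosing; TriZol RNA → oligo(dT) RT → PCR → 6-FAM primer extension → HpaI cut → CE. Bidirectional fit vs DMSO.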

The nature of assay [9]: ATG_NRF2_ARE_CIS: Attagene CIS-FACTORIAL HepG2 Assay for human Nuclear Factor Erythroid 2 Related Factor 2 (NFR2) response to Antioxidant Response Elements (ARE) (AID 2282992). The settings on record: HepG2 Attagene ARE/NRF2 reporter, transcription factor activity; actives raise or lower the signal. A digest of the protocol:
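Multiplexed reporter mRNA profiling in HepG2 after a 24 h chemical exposure. Curves fitted in both directions relative to DMSO negative control.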

Assay [10] is described as follows: ATG_Oct_MLP_CIS: Attagene CIS-FACTORIAL HepG2 Assay for human Octamer-Binding Transcription Factor (Oct) (AID 2282993). The conditions noted are these: HepG2 Attagene cis-factorial Oct reporter, mRNA; actives raise or lower the signal. The procedure, abridged: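 HepG2 cells transiently transfected with cis-promoter-driven multiplexed reporter transcription units, dosed for 24 h. Reporter mRNA quantified by RT-PCR, fluorescent labelling, HpaI digestion and capillary electrophoresis; bidirectional fits versus DMSO baseline.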

In assay [11] the target is Cellular tumor antigen p53 (Homo sapiens) (UniProt P04637). In words: ATG_p53_CIS: Attagene CIS-FACTORIAL HepG2 Assay for human p53 Transcription Factor (AID 2282994). The settings on record: HepG2 p53 cis-element reporter, Attagene mRNA; actives raise or lower the signal. The procedure, abridged: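 Multiplexed reporter mRNA assay in human HepG2 liver cells; cis-regulated units report endogenous factor activity. Values come from bidirectional curve fitting against DMSO negative control after 24 h treatment.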

For assay [12], the target named is Nuclear respiratory factor 1 (Homo sapiens) (UniProt Q16656). In words: ATG_NRF1_CIS: Attagene CIS-FACTORIAL HepG2 Assay for human Nuclear Respiratory Factor 1 (NRF1) Orphan Gene (AID 2282987). The settings on record: HepG2 NRF1 cis-element reporter, Attagene multiplex; actives raise or lower the signal. The procedure, abridged:
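Measured: fluorescent reporter-specific RT-PCR products from transfected HepG2 cells, separated by capillary electrophoresis. Exposure lasted 24 h. Analysis used bidirectional curve fitting with DMSO as negative control.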

The nature of assay [13]: BSK_3C_TissueFactor: BioMAP Diversity Plus: 3C Assay for Tissue Factor Biomarker Activity (AID 2282997). The conditions noted are these: BioMAP 3C HUVEC, tissue factor biomarker readout; actives raise or lower the signal. The procedure, abridged: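 Values derive from bidirectional curve fitting against DMSO of Tissue Factor ELISA signals, taken 24 h after dosing primary human umbilical vein endothelial cells.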

Assay [14] in a line: BSK_3C_uPAR: BioMAP Diversity Plus: 3C Assay for Urokinase-type plasminogen activator receptor (uPAR) Biomarker Activity (AID 2282998). The settings on record: BioMAP 3C HUVEC, uPAR biomarker ELISA; actives raise or lower the signal. A digest of the protocol:
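Human umbilical vein endothelial primary cells were exposed to test chemical for 24 h. Cell-surface uPAR was then quantified by ELISA, and responses were fitted bidirectionally against DMSO as negative control and baseline.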
A general note: ELISA stands for enzyme-linked immunosorbent assay.

The target in assay [15] is Bile acid receptor (Homo sapiens) (UniProt Q96RI1). In words: ATG_FXR_TRANS: Attagene TRANS-FACTORIAL HepG2 Assay for Farnesoid X Receptor (FXR) (AID 2282979; active means hit-call score of the fitted dose curve at least 0.9, where 1 is the maximum;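 further: hits raise reporter mRNA above DMSO so AC50 marks FXR activation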). The conditions noted are these: HepG2 Attagene TRANS FXR-GAL4 reporter transcription. The procedure, abridged: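 Chimeric FXR-GAL4 activity in transiently transfected human HepG2 liver cells is scored as induction of reporter mRNA after 24 h of dosing. Detection uses RT-PCR with fluorescent labelling and capillary electrophoresis, with DMSO serving as baseline.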

Assay [16] has as its target Nuclear receptor subfamily 4 group A member 2 (Homo sapiens) (UniProt P43354). As to the kind of experiment: ATG_NURR1_TRANS: Attagene TRANS-FACTORIAL HepG2 Assay for human Nuclear Receptor Related Protein 1 (NURR1) (AID 2282985; active means hit-call score of the fitted dose curve at least 0.9, where 1 is the maximum). The conditions noted are these: HepG2 Attagene TRANS reporter, mRNA readout. The procedure, abridged: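 Cells: HepG2, transiently transfected. Exposure: 24 h. Detection: fluorescence of labelled RT-PCR products separated by capillary electrophoresis; upward fit versus DMSO.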

A short description of assay [17]: ATG_NF_kB_CIS: Attagene CIS-FACTORIAL HepG2 Assay for human Nuclear Factor Kappa B (NF-kB) (AID 2282991). The settings on record: HepG2 Attagene cis-factorial NF-kB reporter mRNA; actives raise or lower the signal. A digest of the protocol: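 Fluorescence of labelled RT-PCR products separated by capillary electrophoresis gives reporter mRNA levels from transfected HepG2 cells exposed 24 h; values are fitted in both directions relative to DMSO.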

Assay [18] concerns the target Hepatocyte nuclear factor 4-alpha (Homo sapiens) (UniProt P41235). In words: ATG_HNF4a_TRANS: Attagene TRANS-FACTORIAL HepG2 Assay for human Hepatocyte Nuclear Factor 4 alpha (HNF4a) (AID 2282982; active means hit-call score of the fitted dose curve at least 0.9, where 1 is the maximum). The settings on record: HepG2 HNF4a transactivation reporter, mRNA readout. A digest of the protocol: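 Transfected HepG2 reporter cells are dosed for 24 h; reporter RNA is reverse-transcribed, amplified, fluorescently labelled and HpaI-digested before CE sizing. Positive-direction fit against DMSO.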

The nature of assay [19]: BSK_3C_VCAM1: BioMAP Diversity Plus: 3C Assay for Vascular cell adhesion molecule 1 (VCAM1) Biomarker Activity (AID 2282999). The conditions noted are these: BioMAP 3C HUVEC, VCAM1 ELISA, cytokine-stimulated; actives raise or lower the signal. The procedure, abridged:
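Endothelial cells from human umbilical vein are treated with test chemical. At 24 h, VCAM-1 is measured by ELISA, and responses in either direction are fitted relative to DMSO.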

Molecules are shown by their SMILES. Records with an inconclusive call do not appear. Activity calls are given as the source filed them. How the source made its calls, unless noted: active means hit-call score of the fitted dose curve at least 0.9, where 1 is the maximum; inactive means score below 0.9.

Cellular tumor antigen p53 (Homo sapiens), sequence (P04637 whole entry, looked up): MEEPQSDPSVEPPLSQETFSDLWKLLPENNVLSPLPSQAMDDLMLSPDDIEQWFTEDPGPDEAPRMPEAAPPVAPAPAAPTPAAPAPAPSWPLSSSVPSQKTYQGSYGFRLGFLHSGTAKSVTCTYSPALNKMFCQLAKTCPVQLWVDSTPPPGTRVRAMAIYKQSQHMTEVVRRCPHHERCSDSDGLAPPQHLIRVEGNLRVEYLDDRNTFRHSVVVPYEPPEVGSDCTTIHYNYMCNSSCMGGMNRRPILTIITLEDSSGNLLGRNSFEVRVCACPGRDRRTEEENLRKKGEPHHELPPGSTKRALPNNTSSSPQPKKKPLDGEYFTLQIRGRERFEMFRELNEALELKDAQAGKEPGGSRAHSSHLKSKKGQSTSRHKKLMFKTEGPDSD
Nuclear respiratory factor 1 (Homo sapiens), sequence (Q16656 whole entry, looked up): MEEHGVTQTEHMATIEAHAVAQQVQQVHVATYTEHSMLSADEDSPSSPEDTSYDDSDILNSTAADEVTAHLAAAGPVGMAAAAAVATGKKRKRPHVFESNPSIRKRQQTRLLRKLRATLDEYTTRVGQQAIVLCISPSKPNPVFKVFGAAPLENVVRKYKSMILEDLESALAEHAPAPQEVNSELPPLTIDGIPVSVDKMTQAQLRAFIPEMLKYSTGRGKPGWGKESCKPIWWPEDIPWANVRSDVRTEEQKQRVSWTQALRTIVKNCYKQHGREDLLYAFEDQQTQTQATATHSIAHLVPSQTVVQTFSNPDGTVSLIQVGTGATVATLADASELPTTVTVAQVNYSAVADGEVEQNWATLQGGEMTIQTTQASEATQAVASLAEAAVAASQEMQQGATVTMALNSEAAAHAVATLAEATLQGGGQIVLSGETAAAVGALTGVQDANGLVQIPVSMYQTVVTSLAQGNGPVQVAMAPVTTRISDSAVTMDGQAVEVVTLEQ
Bile acid receptor (Homo sapiens), sequence (Q96RI1 whole entry, looked up, the tested form may be a part): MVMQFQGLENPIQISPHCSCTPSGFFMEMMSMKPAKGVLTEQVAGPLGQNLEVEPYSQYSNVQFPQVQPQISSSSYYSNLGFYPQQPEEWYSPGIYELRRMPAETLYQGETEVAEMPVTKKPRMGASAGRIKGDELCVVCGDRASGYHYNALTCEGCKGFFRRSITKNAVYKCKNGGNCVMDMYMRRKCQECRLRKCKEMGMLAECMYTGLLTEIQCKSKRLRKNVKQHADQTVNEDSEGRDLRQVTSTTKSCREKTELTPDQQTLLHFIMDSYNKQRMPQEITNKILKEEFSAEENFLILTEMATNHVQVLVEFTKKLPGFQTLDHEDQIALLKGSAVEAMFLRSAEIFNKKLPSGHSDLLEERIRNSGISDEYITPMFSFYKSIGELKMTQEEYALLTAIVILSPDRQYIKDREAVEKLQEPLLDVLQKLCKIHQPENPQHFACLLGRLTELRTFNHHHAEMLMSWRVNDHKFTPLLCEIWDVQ
Myc proto-oncogene protein (Homo sapiens), sequence (P01106 whole entry, looked up): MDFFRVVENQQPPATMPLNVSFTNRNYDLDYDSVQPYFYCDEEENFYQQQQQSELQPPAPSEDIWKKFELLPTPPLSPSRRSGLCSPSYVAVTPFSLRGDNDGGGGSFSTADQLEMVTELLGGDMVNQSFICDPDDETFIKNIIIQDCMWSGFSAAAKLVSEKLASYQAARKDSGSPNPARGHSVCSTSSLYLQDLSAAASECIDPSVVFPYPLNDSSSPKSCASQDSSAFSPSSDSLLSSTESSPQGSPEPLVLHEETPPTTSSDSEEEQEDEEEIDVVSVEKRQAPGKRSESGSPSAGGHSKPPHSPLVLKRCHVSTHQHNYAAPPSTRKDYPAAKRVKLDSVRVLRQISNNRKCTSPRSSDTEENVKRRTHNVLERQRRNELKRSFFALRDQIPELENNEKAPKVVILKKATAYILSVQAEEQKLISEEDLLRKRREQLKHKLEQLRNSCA
Nuclear receptor subfamily 4 group A member 2 (Homo sapiens), sequence (P43354 whole entry, looked up): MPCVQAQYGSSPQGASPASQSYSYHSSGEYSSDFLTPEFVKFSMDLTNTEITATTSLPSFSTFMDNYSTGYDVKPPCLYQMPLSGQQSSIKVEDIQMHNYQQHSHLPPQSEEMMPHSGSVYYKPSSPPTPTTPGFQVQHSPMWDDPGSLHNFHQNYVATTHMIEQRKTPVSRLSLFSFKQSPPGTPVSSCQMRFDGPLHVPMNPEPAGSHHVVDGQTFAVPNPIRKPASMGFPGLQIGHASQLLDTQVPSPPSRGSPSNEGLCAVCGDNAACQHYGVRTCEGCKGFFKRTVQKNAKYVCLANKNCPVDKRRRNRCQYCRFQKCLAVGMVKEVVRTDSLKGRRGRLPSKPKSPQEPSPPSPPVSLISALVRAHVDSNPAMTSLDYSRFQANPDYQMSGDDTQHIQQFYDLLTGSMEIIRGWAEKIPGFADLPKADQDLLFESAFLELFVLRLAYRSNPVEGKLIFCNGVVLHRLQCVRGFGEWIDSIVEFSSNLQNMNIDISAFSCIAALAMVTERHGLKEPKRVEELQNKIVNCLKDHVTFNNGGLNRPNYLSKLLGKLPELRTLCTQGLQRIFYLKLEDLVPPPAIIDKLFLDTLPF
Hepatocyte nuclear factor 4-alpha (Homo sapiens), sequence (P41235 whole entry, looked up): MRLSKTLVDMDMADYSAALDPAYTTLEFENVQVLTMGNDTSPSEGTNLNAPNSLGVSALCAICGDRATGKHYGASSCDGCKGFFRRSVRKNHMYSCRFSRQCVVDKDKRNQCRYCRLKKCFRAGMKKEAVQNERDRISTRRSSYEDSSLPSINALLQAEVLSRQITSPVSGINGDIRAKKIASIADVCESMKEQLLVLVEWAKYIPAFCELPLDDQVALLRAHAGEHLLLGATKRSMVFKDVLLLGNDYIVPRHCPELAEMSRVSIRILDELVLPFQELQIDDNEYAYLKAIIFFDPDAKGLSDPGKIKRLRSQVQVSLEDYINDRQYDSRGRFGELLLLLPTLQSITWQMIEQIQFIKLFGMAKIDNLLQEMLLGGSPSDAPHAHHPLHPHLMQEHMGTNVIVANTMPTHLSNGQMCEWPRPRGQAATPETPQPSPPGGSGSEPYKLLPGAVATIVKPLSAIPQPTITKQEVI
Oxysterols receptor LXR-beta (Homo sapiens), sequence (P55055 whole entry, looked up, the tested form may be a part): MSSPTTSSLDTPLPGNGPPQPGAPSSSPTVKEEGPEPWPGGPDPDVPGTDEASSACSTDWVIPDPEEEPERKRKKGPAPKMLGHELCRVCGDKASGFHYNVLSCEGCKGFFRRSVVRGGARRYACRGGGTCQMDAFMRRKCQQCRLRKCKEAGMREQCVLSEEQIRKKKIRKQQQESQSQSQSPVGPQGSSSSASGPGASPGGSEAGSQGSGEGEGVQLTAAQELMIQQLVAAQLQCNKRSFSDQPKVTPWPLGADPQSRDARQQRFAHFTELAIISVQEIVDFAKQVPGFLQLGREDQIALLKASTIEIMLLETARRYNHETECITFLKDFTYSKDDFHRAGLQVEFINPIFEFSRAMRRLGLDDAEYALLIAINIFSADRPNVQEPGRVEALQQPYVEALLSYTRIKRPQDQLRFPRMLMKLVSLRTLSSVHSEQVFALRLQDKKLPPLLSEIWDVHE
Oxysterols receptor LXR-alpha (Homo sapiens), sequence (Q13133 whole entry, looked up): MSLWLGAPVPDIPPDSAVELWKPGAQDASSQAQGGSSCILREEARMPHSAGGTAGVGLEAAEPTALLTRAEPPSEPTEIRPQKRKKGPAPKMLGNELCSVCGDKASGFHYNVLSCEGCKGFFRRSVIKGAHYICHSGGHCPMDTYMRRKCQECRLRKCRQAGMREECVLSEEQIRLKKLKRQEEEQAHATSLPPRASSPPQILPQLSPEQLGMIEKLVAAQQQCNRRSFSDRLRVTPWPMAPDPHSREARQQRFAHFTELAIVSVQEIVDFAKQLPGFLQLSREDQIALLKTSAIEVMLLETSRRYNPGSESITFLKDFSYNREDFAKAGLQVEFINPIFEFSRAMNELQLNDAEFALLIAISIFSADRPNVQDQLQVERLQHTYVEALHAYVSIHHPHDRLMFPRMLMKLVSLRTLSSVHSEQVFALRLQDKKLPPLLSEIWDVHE
Transcriptional activator Myb (Homo sapiens), sequence (P10242 whole entry, looked up): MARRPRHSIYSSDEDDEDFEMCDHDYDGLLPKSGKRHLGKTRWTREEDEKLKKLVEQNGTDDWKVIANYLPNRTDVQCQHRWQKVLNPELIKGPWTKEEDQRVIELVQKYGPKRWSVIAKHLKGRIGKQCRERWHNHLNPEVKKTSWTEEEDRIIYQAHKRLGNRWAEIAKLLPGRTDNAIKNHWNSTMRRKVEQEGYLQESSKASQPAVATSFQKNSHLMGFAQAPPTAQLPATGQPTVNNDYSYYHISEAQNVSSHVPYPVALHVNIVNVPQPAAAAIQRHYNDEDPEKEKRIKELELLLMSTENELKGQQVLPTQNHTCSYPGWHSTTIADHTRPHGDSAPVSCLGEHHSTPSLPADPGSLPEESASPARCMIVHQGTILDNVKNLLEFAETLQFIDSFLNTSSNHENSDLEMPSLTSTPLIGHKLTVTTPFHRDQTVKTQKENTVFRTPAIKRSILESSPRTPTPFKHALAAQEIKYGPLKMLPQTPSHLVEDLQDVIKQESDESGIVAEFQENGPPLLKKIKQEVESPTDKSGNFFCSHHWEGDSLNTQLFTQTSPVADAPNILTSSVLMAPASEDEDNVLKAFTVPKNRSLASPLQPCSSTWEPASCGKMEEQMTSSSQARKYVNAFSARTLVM

As a reminder, the AC50 is the midpoint of the concentration-response curve, whichever way the signal moves. `COc1cc(C)ccc1O`: the call in assay [1], in [2], in assay [3], in assay [4], in assay [5] and in [6] was inactive. Also, the call in assay [7], in assay [8], in assay [10] and in assay [11] was inactive. In [9], the AC50 is 17.4 µM (active).
As for `CCCCCCCCC(CO)CCCCCC` (stereo not given), the call in assay [1], in [2], in assay [3], in assay [4], in assay [5] and in assay [6] was inactive. The compound was called inactive in assay [7], in assay [10], in [13] and in [14]. Besides, the results for the AC50 in [12] and in [8] were 117 µM (active) and 179 µM (active), respectively.
In the case of `COC(C=C(C)CCC=C(C)C)OC`, the outcome in [1], in assay [15], in [5], in assay [16], in assay [6] and in assay [12] was inactive. In addition, the result in assay [7], in assay [8], in assay [17], in assay [10] and in assay [11] was inactive. Also, the AC50 in assay [9] was 59.2 µM (active).
With `CCCCC(C=O)CC` (stereo not given), the outcome in [1], in [15], in [18], in [5], in assay [16] and in assay [6] was inactive. The outcome in assay [12], in [7], in assay [8], in assay [17], in assay [9] and in assay [10] was inactive.
Take `CC(C)[N+](C)(CCOC(=O)C1c2ccccc2Oc2ccccc21)C(C)C`: the outcome in assay [1], in [15], in assay [3], in assay [6], in [12] and in [7] was inactive. Moreover, the call in assay [8], in assay [17], in assay [9], in assay [10], in assay [11] and in [13] was inactive. In addition, the result in assay [14] and in assay [19] was inactive.
On to `O=C1CCCCCCCCCCC1`, for which the result in assay [1], in assay [2], in assay [3], in assay [4], in [16] and in assay [6] was inactive. Moreover, the result in assay [12], in assay [7], in [8], in assay [9], in assay [10] and in assay [11] was inactive. Moreover, the result in assay [13] and in assay [14] was inactive.
Turning to `CCCCCCCCCCCCCC(=O)OC(C)C`, the outcome in [1], in [2], in assay [3], in [18], in [4] and in [5] was inactive. In addition, the compound was classed as inactive in [16], in assay [6], in assay [12], in assay [7], in [8] and in assay [9]. Moreover, the result in assay [10] and in [11] was inactive.
As to `CCCCC1CCC(=O)O1` (stereo not given), the result in assay [1], in assay [2], in [3], in [18], in assay [4] and in assay [5] was inactive. Further, the result in assay [16], in assay [6], in [12], in assay [7], in assay [8] and in [17] was inactive. Further, the outcome in [9], in assay [10] and in [11] was inactive.
Turning to `Nc1ccc(C(=O)OCCCOC(=O)c2ccc(N)cc2)cc1`, the result in assay [1], in assay [15], in [18], in assay [5], in [6] and in [12] was inactive. Besides, the compound was classed as inactive in assay [7], in [8], in assay [17], in assay [10] and in assay [11].
